SMILES strings stand for the structures. About 83,000 compounds went through this panel and 20% of them were active in at least one assay; those are over-represented in the sample as a whole.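 The endpoint reported here, percent growth, reads 100 for growth as untreated, 0 for no net growth and -100 for all cells dead.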 Values without a mark were called inactive. Activity calls are given as the source filed them. How the source made its calls: active means growth percent below 10; inactive means the rest.

What all share (experiment): NCI-60 one-dose screen, 48 h (100 = growth as untreated, 0 = no growth, -100 = all killed)
Assay [1] deals with NCI-H23 lung. As to conditions: 10 µM unless noted.
The subject of assay [2] is NCI-H226 lung. The following applies: 10 µM unless noted.
Assay [3] relates to NCI-H322M lung. The following applies: 10 µM unless noted.
Assay [4] deals with HOP-62 NSCLC. As to conditions: 10 µM unless noted.
Assay [5] deals with NCI-H460 lung. As to conditions: 10 µM unless noted.
For assay [6], the system named is NCI-H522 lung. As to conditions: 10 µM unless noted.
Assay [7] deals with 786-0 renal. As to conditions: 10 µM unless noted.
The test system of assay [8] is COLO 205 colon. As to conditions: 10 µM unless noted.
For assay [9], the system named is A549/ATCC NSCLC. The following applies: 10 µM unless noted.
Assay [10] has as its system HOP-92 NSCLC. As to conditions: 10 µM.

Take `COc1cccc2c1CN(C(=O)c1ccc(O)c(C(=O)N3Cc4ccc(OCCC[P+](c5ccccc5)(c5ccccc5)c5ccccc5)cc4C3)c1)C2`: the growth is 75.4% in [1]; 86.9% in assay [2]; 99.1% in assay [3]; 102% in assay [4]; 61.4% in assay [5]; 78% in assay [6]. The growth was 103% in assay [7] and 54% in [8].
Turning to `CCCn1cnc2c(c1=N)C(c1ccc(Cl)cc1)c1sc3c(CC)cccc3c1O2` (stereo not drawn), the growth in assay [1] was 19.2%; in [2], 57.7%; in assay [3], 45.8%; in assay [4] it was 31.1%; in assay [5], 7.5% (active); in assay [6] it was -25.7% (active). The growth is 30.4% in assay [9], 30% in assay [7] and -14.3% (active) in assay [8].
Consider `O=C(Cn1cc[n+](CC(=O)c2ccc(-c3ccccc3)cc2)c1)Nc1cccc2cccnc12`, for which the growth in [1] was 76.8%; in assay [2], 83.7%; in assay [3] it was 95.7%; in [4], 88.4%; in assay [5], 87.8%; in assay [6], 42.3%. Also, the figures for the growth in [7] and in [8] were 95.8% and 74.2%, respectively.
For `N#Cc1c(Nc2ccccc2)nn2c(-c3ccc([N+](=O)[O-])cc3)ccnc12`, the growth in assay [1] was 100%; in [2], 104%; in assay [3], 102%; in [4] it was 109%; in [5] it was 99.3%; in assay [6], 94.8%. For the same compound, the growth is 94.4% in [9], 98.3% in [7] and 107% in [8].
With `Nc1ncc(-c2ccc(NS(=O)(=O)c3ccc(Cl)c(Cl)c3)cc2)[nH]1`, the growth was 95.9% in assay [1]; 87.3% in assay [2]; 97% in assay [3]; 113% in assay [4]; 93.6% in assay [5]; 92.7% in [6]. For the same compound, the growth is 93.8% in assay [7] and 109% in [8].
For the compound `CN1CCN(Cc2ccc(NC(=O)c3cncc(C#Cc4cnn5cccnc45)c3)cc2C(F)(F)F)CC1`, the growth is -23.1% (active) in [1]; -14% (active) in assay [2]; 19.8% in assay [3]; 10.2% in assay [4]; 3.16% (active) in assay [5]; -58.7% (active) in [6]. The growth in [9] is 5.71% (active); in assay [7] it was 27.1%; in [8], -56.6% (active).
In the case of `COc1cc(-c2nc(SC(C)C)n(C(C)C)c(=O)c2C#N)ccc1OCc1ccccc1`, the growth in assay [1] was 85%; in [2] it was 87.4%; in assay [3], 64.9%; in [4], 79%; in assay [5], 21%; in assay [6], 84%. In addition, the growth was 34.4% in assay [7] and 34.5% in [8].
Consider `CCN1CCN(C(=O)[C@]23CCC(C)(C)C[C@H]2C2=CC[C@@H]4[C@@]5(C)Cc6c([nH]c7ccccc67)C(C)(C)[C@@H]5CC[C@@]4(C)[C@]2(C)CC3)CC1`, for which the growth in assay [1] is 87.7%; in [2], 84.4%; in assay [3] it was 89.1%; in assay [4], 110%; in [5], 76.5%; in assay [6], 90.5%. Moreover, the growth is 59.7% in assay [9], 94.2% in [7] and 102% in assay [8].
`Cc1c(F)cc(C(N)=O)cc1NCC(=O)Nc1ccc([N+](=O)[O-])cc1`: the growth in assay [1] is 89.2%; in [2] it was 82.2%; in [3], 99.4%; in [4], 70.6%; in assay [5], 99%; in assay [9], 87.7%. The figures for the growth in [7] and in assay [8] were 87.5% and 105%, respectively.
In the case of `Cc1cc(-c2ccc(Cl)cc2)n(Cc2nnc(SCC(=O)Nc3ccc(S(N)(=O)=O)cc3)n2-c2ccc([N+](=O)[O-])cc2)n1`, the growth in [1] was 90.2%; in assay [2] it was 85.1%; in assay [3], 96%; in assay [4], 104%; in [5], 67.1%; in assay [6], 90%. For the same compound, the growth in assay [9] was 84.3%; in assay [7], 109%; in assay [8], 97%.
Turning to `COc1cc(OC)c(S(N)(=O)=O)cc1C(=O)/C=C/c1ccc(C)cc1`, the growth was 8.61% (active) in assay [1]; -2.47% (active) in assay [2]; 34.6% in assay [3]; 11.9% in assay [4]; -3.51% (active) in assay [5]; 11% in assay [6]. For the same compound, the growth was 22.5% in [9], 19.9% in [7] and 17% in assay [8].
Consider `CC(C)C[C@@H]1N[C@@]2(C(=O)Nc3ccccc32)[C@@H](c2ccc(F)cc2)[C@@H]1C(=O)c1ccc(O)cc1`, for which the growth was 91.6% in assay [1]; 92.7% in assay [2]; 99.1% in [3]; 88.9% in assay [4]; 101% in [5]; 79.6% in assay [6]. Besides, the growth in assay [9] was 85.1%; in [7], 93.2%; in assay [8] it was 110%.
With `Cc1ccc(S(=O)(=O)N(CC[C@@H]2C[C@H]2c2cc3ccccc3o2)S(=O)(=O)c2ccc(C)cc2)cc1`, the growth was 90.8% in assay [1]; 79% in assay [2]; 95.4% in [3]; 115% in [4]; 104% in [5]; 85.3% in assay [6]. The values for the growth in assay [9], in assay [7] and in assay [8] were 94.9%, 99.7% and 115%, respectively.
As to `CCO/C=N/C1=C(C#N)C(c2ccc(OC)cc2)c2sc3c(C)cccc3c2O1` (stereo not drawn), the growth in [1] is 25.4%; in assay [2], 57%; in [3], 45.7%; in assay [4], 40.8%; in assay [5] it was 9.13% (active); in [6] it was -3.87% (active). The growth was 27.3% in [9], 40.8% in [7] and 16.1% in [8].
With `Cc1cc(-c2ccc(Cl)cc2)n(Cc2nnc(SCC(=O)Nc3ccc(S(N)(=O)=O)cc3)n2C2CCCCC2)n1`, the growth in assay [1] was 99.4%; in [2], 93.5%; in assay [3], 97.2%; in assay [4], 114%; in assay [5], 105%; in [6], 99.8%. Also, the growth is 98.4% in [9], 108% in [7] and 116% in [8].
For the compound `C=CC(=O)N1CC=C(c2cc3c(N[C@H](C)c4ccccc4)ncnc3[nH]2)CC1`, the growth was 78.4% in [1]; 58.7% in [2]; 27.2% in assay [3]; 58.1% in [4]; 101% in assay [5]; 60.4% in [9]. For the same compound, the growth is 49.9% in assay [7] and 92.1% in assay [8].
Take `CC/C(=C/c1c(O)cccc1OC)c1ccc2c(OC)cccc2[o+]1`: the growth is 98.9% in assay [1]; 99% in assay [2]; 101% in [3]; 101% in [4]; 103% in [5]; 93.2% in assay [6]. For the same compound, the growth in assay [7] was 101%; in assay [8], 110%.
For the compound `Nc1nc(Nc2ccccc2SSc2ccccc2Nc2nc(N)nc(-c3ccccc3)n2)nc(-c2ccccc2)n1`, the growth is 50.8% in assay [1]; 59% in assay [2]; 92.4% in assay [3]; 17.1% in [4]; 53.2% in [5]; 3.73% (active) in [9]. In addition, the growth is 68.2% in assay [7] and 115% in [8].
Turning to `O=C1C(c2ccccc2)=C(N2CCc3ccccc32)OC1(Cl)Cl`, the growth in [1] was 60.1%; in assay [2] it was 89.2%; in assay [3], 86.3%; in assay [4], 98.1%; in [5], 88.2%; in [6], 75.3%. In addition, the growth in [7] was 60.1%; in assay [8], -8.41% (active).
On to `C[C@H]1c2[nH]c3ccccc3c2C[C@H]2C(=O)N(CCCCCCC(=O)NO)CC(=O)N21`, for which the growth is 94.6% in assay [2]; 84.9% in [3]; 88.7% in assay [4]; 82.7% in assay [5]; 67.6% in [10]; 65.6% in [6]. In addition, the growth in assay [9] was 98%; in assay [7] it was 92%; in assay [8], 90.3%.
As to `Cc1ccc(-c2cc3nc(C(Cl)Cl)nc(C)n3n2)cc1`, the growth in assay [2] was 94.6%; in assay [3] it was 101%; in [4], 92.1%; in assay [5], 95.1%; in [10] it was 110%; in assay [6], 104%. Moreover, the values for the growth in [9], in [7] and in [8] were 108%, 104% and 115%, respectively.
`Nc1nc(Nc2ccccc2SSc2ccccc2Nc2nc(N)nc(-c3cccc(Br)c3)n2)nc(-c2cccc(Br)c2)n1`: the growth in [1] was 31.6%; in assay [2] it was 47.8%; in assay [3] it was 94.8%; in assay [4], 11.8%; in assay [5] it was 31.8%; in assay [7] it was 79.3%. Moreover, in [8], the growth was 116%.
With `Nc1cc(-c2c[nH]c3ccc(Br)cc23)nc2cc(-c3c[nH]c4ccc(Br)cc34)nn12`, the growth in assay [2] is 55.3%; in assay [3], 39.8%; in assay [4], 40%; in assay [5], -24.8% (active); in [6] it was -64% (active); in assay [9] it was 17.7%. Besides, the figures for the growth in assay [7] and in assay [8] were -50.3% (active) and -50.5% (active), respectively.
Regarding `CCOC(=O)c1c(N)c(C#N)cn1-c1cc(OC)c(OC)c(OC)c1`, the growth is 110% in assay [2]; 101% in assay [3]; 101% in [4]; 104% in [5]; 79.1% in assay [10]; 104% in [6]. The growth was 101% in assay [9], 103% in assay [7] and 122% in assay [8].
As for `CCCCCCCn1cc2c(N[C@H](C)c3ccccc3)ncnc2n1`, the growth in assay [2] was 100%; in assay [3] it was 101%; in assay [4], 95.7%; in assay [5] it was 104%; in assay [6] it was 99.6%; in assay [9], 106%. Also, the results for the growth in assay [7] and in assay [8] were 105% and 115%, respectively.
Take `Cc1ccc(CSc2nc(-c3ccc(Cl)cc3)c(C#N)c(N3CCNCC3)n2)cc1`: the growth in assay [2] was 90.2%; in [3], 89%; in assay [4] it was 80.3%; in assay [5], 88.6%; in assay [10], 15.9%; in assay [6], 95%. Also, the growth in assay [9] was 81.2%; in [7], 66.8%; in assay [8], 109%.
Regarding `O=C(c1ccc(Cl)cc1)C1[C@H](c2ccc(Cl)cc2)[C@@H](c2ccccc2)NC12C(=O)Nc1ccccc12` (stereo partly drawn), the growth in assay [2] is 53.5%; in assay [3], 65.5%; in assay [4] it was 69.6%; in [5], 32.7%; in [10], 50.4%; in [6], 78%. The values for the growth in assay [9], in [7] and in assay [8] were 42.6%, 64.2% and 73%, respectively.
With `COc1ccc(/C=N/NC2=NC3C(S2)N(C)C(=O)N3C)cc1` (stereo not drawn), the growth in assay [2] was 57.9%; in assay [3], 47.5%; in assay [4], 29.1%; in assay [5], 9.74% (active); in assay [10], 30.7%; in assay [6], -9.16% (active). Moreover, the growth in assay [9] is 48.6%; in assay [7] it was 43.9%; in [8] it was 7.48% (active).
Turning to `CC(=O)c1ccc(Nc2nc(SCC(C)C)nc(-c3ccccc3)c2C#N)cc1`, the growth is 55.5% in assay [2]; 94.9% in assay [3]; 25.9% in assay [4]; 105% in assay [5]; 44.6% in [10]; 87.3% in [6]. Moreover, the growth in assay [9] was 101%; in assay [7], 53.9%; in [8], 119%.

Values taken from PubChem BioAssay (NCI).
